In the OligoGym collection:

target: AP1S1; assay: pooled miR-30 sensor sort-seq; sequence = guide strand; conditions: shRNA
Also: reference of the scale not given here.

Sequence	sensor-assay potency score (higher = more potent)
TTGAAGATGATGTCCAGCTCGC	0.319
ATAGACAACTTTGAGGTCCCTC	0.0527
TCTTATAGACAACTTTGAGGTC	-0.45
TTTGCAGCCGCAGTTTTCCCTG	-0.931
ATATCTCTTATAGACAACTTTG	-1.12
TCTAAGAGCTCCACGTATCGGT	0.301
ATCTCTTATAGACAACTTTGAG	-0.956
TTCTTCCGTTCCTTGTCCGAAG	-0.991
TAAGAGCTCCACGTATCGGTGG	0.135
TTATAGACAACTTTGAGGTCCC	0.854
TGTGATGAGCTCATTGTCTTGG	0.479
TCGCGCACCATCTTCTTCCGTT	-0.362
TTTCAGCACACTCTTCTTGGAG	-0.813
TAGACAACTTTGAGGTCCCTCC	-0.899
TTTGTCTAAGAGCTCCACGTAT	-0.832
TTGTCTAAGAGCTCCACGTATC	-1.02
TTCCGTTCCTTGTCCGAAGTGG	0.268
TATATTTACAGTTATTAGGGAG	0.379
TCCAGCTCGCACACACTGCCAA	-0.956
